High-throughput results as filed in PubChem BioAssay.
FMDV inh: antivirals against foot and mouth disease virus; 1.2% of 410,000 active; FMDV antiviral cell-based qHTS; Potency, µM (doses to about 57.9 µM), for inactives: at the highest dose activity change, negative = inhibition, hits mostly inhibitors; calls by dose curve; tested in HEK293T cells; note: read-out not given here; nearly all actives have a fitted effect of over 45% in size
Lassa entry inh: inhibitors of Lassa virus binding or cell entry; Lassa virus pseudotype entry inhibition, cell reporter; Potency, µM (titrated, usually from 37.9 µM), for inactives: top-dose activity change, negative = inhibition, most hits filed as inhibitors; 1.2% of 300,000 active; calls by dose curve; tested in HEK293 cells; note: nearly all actives have a fitted effect of over 50% in size
HCV inhibitor: inhibitors of hepatitis C virus infection. Potency, µM (doses to about 41.8 µM), for inactives: at the highest dose activity change, negative = inhibition, hits mostly inhibitors. Huh7.5.1 HCVcc-Cre infection, luciferase reporter, 44 h. AID 651820. 3.4% of 340,000 active; active = well fitted inhibition curve with a large enough effect; inconclusive = small, poorly fitted or top-dose-only effect, or another doubt; inactive = no such curve, though single readings can be large or run the other way
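Seed cells (1,000/well) for 4 h; treat with compound and infect with HCVcc-Cre, moi about 0.5. Incubate 44 h, then detect luciferase activity.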
MARV entry inh: inhibitors of Marburg virus binding or cell entry; Potency, µM (titrated, usually from 37.8 µM), without a hit: at the highest dose activity change, negative = inhibition, usual class: inhibitors; Marburg virus pseudotyped entry inhibition, cell reporter; 1.8% of 300,000 active; calls by dose curve; tested in HEK293 cells
Vaccinia mCherry: vaccinia inhibition (mCherry reporter); Vaccinia virus mCherry reporter infection, fluorescence; Potency, µM (doses to about 36.5 µM), for inactives: at the top dose activity change, negative = inhibition, usual class: inhibitors; 0.63% of 310,000 active; calls by dose curve; tested in A549 cells; note: nearly all actives have a fitted effect of over 35% in size
Vaccinia Venus: vaccinia inhibition (Venus reporter); Vaccinia virus Venus reporter expression, fluorescence; Potency, µM (doses to about 36.5 µM), inactives show top-dose activity change, negative = inhibition, actives largely listed as inhibitors; 0.46% of 330,000 active; calls by dose curve; tested in A549 cells; note: nearly all actives have a fitted effect of over 30% in size
Numbers without * were called inactive; i = inactive; ? = inconclusive; . = not tested or not shown; [ ] = dose if it differs, or a comment. Hits are enriched below; roughly 5.3% of the tested compounds scored in any of these assays. % is set by controls: 0 for no effect and ±100 for the full control effect; potency is the fitted concentration of half-maximal effect.

SMILES	FMDV inh	Lassa entry inh	HCV inhibitor	MARV entry inh	Vaccinia mCherry	Vaccinia Venus
NS(=O)(=O)c1ccc(N2N=C(c3ccccc3)CC2c2ccccc2)cc1 (centres undefined)	-27.4%	?	?	?	?	-22.8%
Cc1ccc(C(C#N)c2ccc3c(C(F)(F)F)cc(C(F)(F)F)nc3n2)cc1 (centres undefined)	?	?	10µM*	-12.0%	?	-23.7%
CC/C(=C/c1sc2ccccc2[n+]1CC)SC	?	-0.1%	?	?	i	-14.1%
COc1cc(-c2cccs2)cc(=O)c2c(C)oc(C)c12	.	-17.3%	11.2µM*	-26.0%	-6.7%	22.9%
CCN(CC)CCCOC(=O)C(OC)(c1ccccc1)c1ccccc1	.	-14.3%	8.4%	?	?	-19.4%
Cc1cc(Br)ccc1NC(=O)CN(C)C(=O)C1CCN(c2ncnc3sc(C)c(C)c23)CC1	?	?	10µM*	?	?	?
Cc1ccc(NC(=O)C2CCN(S(=O)(=O)c3c(C)noc3/C=C/c3ccco3)CC2)nc1	35.5µM*	?	0.6%	?	-10.8%	-12.8%
C#CCOCCOCCOCCNc1nc(N2CCN(C(=O)CCCCCCCCCCNC(=O)[C@H](CCCCN)n3cc(CCCC(=O)O)nn3)CC2)nc(N2CCN(C(=O)CCCCCCCCCCNC(=O)[C@H](CCCN=C(N)N)n3cc(C[C@@H](C)CC)nn3)CC2)n1	?	.	?	.	?	11.2µM*
COc1cc(NC(=O)c2ccc(C(C)(C)C)cc2)c(OC)cc1NC(=O)CN1CCCCC1	?	10µM*	-8.7%	?	1.9%	4.7%
O=C(Nc1nc2cc3c(cc2s1)OCO3)C1=COCCO1	-83.3%	?	?	0.651µM*	?	-26.5%
FC(F)(F)C1CCC(c2nnc(C3CCCCN3)c(C3=NCCCC3)n2)NC1 (centres undefined)	.	.	.	16.3%	.	.
CCc1cccc(OCC(=O)Nc2ccc(S(=O)(=O)Nc3ncccn3)cc2)c1	0.7%	-19.1%[46.1 µM]	.	12.2%[46.1 µM]	-5.3%	4.1%
CC(OC(=O)c1cccc(-n2cnnn2)c1)C(=O)Nc1cccc(Cl)c1 (centres undefined)	-1.0%	?	8.91µM*	-10.7%	-5.1%	-23.1%
CN(C)S(=O)(=O)c1ccc(-c2csc(N/N=C/c3ccco3)n2)cc1	6.31µM*	8.91µM*	?	?	?	-17.7%
Cc1ccc2cccc(OCc3cccc([N+](=O)[O-])c3)c2n1	-15.8%	6.8%[46.1 µM]	?	-0.5%[46.1 µM]	?	-15.9%
COc1ccc(CC(=O)Nc2nc3ccc(F)cc3s2)cc1S(=O)(=O)N1CCOCC1	7.2%	-11.4%	12.6µM*	-8.9%	-14.8%[1.46 µM]	?
Cc1cc(C)c2nc(-c3ccncc3)cc(C(=O)N3CCN(Cc4ccccc4Cl)CC3)c2c1	-17.5%	?	-22.4%	-26.7%[46.1 µM]	-18.2%	-24.4%
Oc1cc2c(cc1O)[C@H](c1ccccc1)CNCC2	-19.1%	.	.	-15.0%	.	.
FC(F)Oc1ccc(NC(=S)NNc2ccnc3cc(Cl)ccc23)cc1	?	?	3.98µM*	11.2µM*	-11.5%	-11.3%
O=C(NCc1ccco1)c1ccc(COc2ccccc2Cl)cc1	-12.8%	-19.0%	11.2µM*	-2.9%	.	?
CC(C)(C)c1ccc(S(=O)(=O)N2CCN(C(=O)C3CCC3)CC2)cc1	?	?	?	4.47µM*	i	-13.4%
CC(=O)C1=C(c2ccccc2)N(C(C)=O)n2c(nnc2C2CCCCC2)S1	-27.4%	?	.	.	-13.0%[7.34 µM]	-5.6%[7.34 µM]
CC(=O)Nc1nc(C)c(-c2csc(Nc3cccc([N+](=O)[O-])c3)n2)s1	-25.7%	?	?	14.1µM*	5.01µM*	?
C/C(=C\c1ccccc1)C(=O)NCCN1CCOCC1	5.4%	.	14.8%	.	-13.7%	1.2%
Cc1c(O)cccc1C(=O)N[C@@H](CSc1ccccc1)[C@H](O)CN1C[C@H]2CCCC[C@H]2C[C@H]1C(=O)NC(C)(C)C	?	.	10µM*	.	?	?
SMILES	FMDV inh	Lassa entry inh	HCV inhibitor	MARV entry inh	Vaccinia mCherry	Vaccinia Venus
Cn1nc(C(C)(C)C)cc1C(=O)NCc1ccc2c(c1)OCO2	?	.	1µM*	.	.	.
COc1ccc2c(c1)[C@@]1(OCCC=C[C@@H]1C)C(=O)N2Cc1ccc(Br)cc1	.	.	.	5.4%[14.2 µM]	.	.
C#CCOCCOCCOCCNc1nc(N2CCN(C(=O)CCCCCCCCCCNC(=O)[C@H](CCCCN)n3cc(CCO)nn3)CC2)nc(N2CCN(C(=O)CCCCCCCCCCNC(=O)[C@H](CCCCN)n3cc(CCO)nn3)CC2)n1	-11.4%	.	7.9%	.	i	?
Nc1nc(Cl)cc(N2CCC(c3cc(-c4ccc(Cl)cc4Cl)n[nH]3)CC2)n1	?	?	22.4µM*	?	.	.
COc1cc(/C=C2\C=Cc3ccccc32)ccc1N(C)C	.	.	.	.	-15.2%	-11.4%
COC(=O)c1ccc([C@H]2/C(=C(\O)c3ccc(OC)cc3)C(=O)C(=O)N2c2cc(C)on2)cc1	.	.	.	-24.3%[46.1 µM]	.	.
